14 compounds from the supplement of paper PMC7393113 can be followed below.

Counter-ions that a name gives are not always drawn. ± gives the standard deviation of the averaged measurements.

The experiment deals with iBMDM (immortalised mouse bone-marrow-derived macrophages), LPS-stimulated. Kind of experiment: mitochondrial superoxide (MitoSOX fluorescence) fold increase over unstimulated control; higher = more LPS-induced mitochondrial ROS (less inhibition). To be noted: inhibitor concentration: 500 nM; LPS: 100 ng/ml; time after LPS: 1 h. The gist of the method:
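Cells were immortalised mouse bone-marrow-derived macrophages, plated in triplicate and switched to phenol-red-free 1% FCS/DMEM for 20 h. Kinase inhibitors (500 nM, 30 min) preceded MitoSox loading (1 μM, 10 min) and LPS addition (100 ng/ml), with 510/580 nm fluorescence read every 60 min for 4 h. Mitochondrial superoxide is reported as averaged fold induction over untreated macrophages.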
For `Cc1ccccc1-n1c(Cn2nc(-c3cccc(O)c3)c3c(N)ncnc32)nc2cccc(C)c2c1=O`, the mitochondrial superoxide came out at 1.28 ± 0.017.
In turn, `COc1cc(OC)c(/C=C/S(=O)(=O)Cc2ccc(OC)c(NCC(=O)O)c2)c(OC)c1` came in with a mitochondrial superoxide of 1.071 ± 0.0096.
`Cc1cnc(NC(=O)Nc2cc(Br)c(C)cc2OC[C@@H]2CNCCO2)cn1` returned a mitochondrial superoxide of 1.116 ± 0.011.
On to `Cc1ccc(NC(=O)c2ccc(CN3CCN(C)CC3)cc2)cc1Nc1nccc(-c2cccnc2)n1` [Imatinib Mesylate (STI571)], for which the mitochondrial superoxide came to 1.626 ± 0.013.
With `Cc1cn(-c2cc(NC(=O)c3ccc(C)c(Nc4nccc(-c5cccnc5)n4)c3)cc(C(F)(F)F)c2)cn1` [Nilotinib (AMN-107)] the figure was 1.45 ± 0.049.
In turn, `FC(F)(F)c1ccc(/C=C/c2nc(COc3ccc(CCCCn4ccnn4)cc3)co2)cc1` [Mubritinib (TAK 165)] yielded a mitochondrial superoxide of 1.06 ± 0.033.
`CC(C)c1cnn2c(NCc3ccccc3)cc(NCCCCCCN)nc12` displayed a mitochondrial superoxide of 1.16 ± 0.054.
With `CCC[C@H](NC(=O)/C(C#N)=C/c1cccc(Br)n1)c1ccccc1` [Degrasyn (WP1130)] the figure was 1.18 ± 0.047.
Take `Cc1cc(Nc2nc(N[C@@H](C)c3ccc(F)cc3)c(C#N)cc2F)n[nH]1`: the mitochondrial superoxide worked out at 1.09 ± 0.054.
`Nc1nc(N)c2nc(-c3cccc(O)c3)cnc2n1` had a mitochondrial superoxide of 1.03 ± 0.016.
In the case of `CS(=O)(=O)c1ccc(-c2cnc(N)c(C(=O)Nc3ccccc3)n2)cc1`, the mitochondrial superoxide amounted to 1.23 ± 0.053.
`O=c1cc(N2CCOCC2)oc2c1ccc1ccccc12` came in with a mitochondrial superoxide of 1.13 ± 0.049.
As to `Cc1cc(Nc2ncnc3ccc(-c4ccc(CNCCS(C)(=O)=O)o4)cc23)ccc1Oc1ccn2ncnc2c1` [HER2-Inhibitor-1], the mitochondrial superoxide stood at 1.26 ± 0.072.
With `O=C1NC(=O)C(c2ccccc2[N+](=O)[O-])=C1Nc1ccc(O)c(Cl)c1`, the mitochondrial superoxide worked out at 1.12 ± 0.024.
